Results taken from publication PMC5540273 (PLoS ONE, 2017).

Legend:
Settings in all cases: concentration: 1 μM, replicates: in singlicate; n = 1
MAPKAPK5 = system: MAPKAPK5
MARK1 = system: MARK1
MARK2 = system: MARK2
MARK3 = system: MARK3
MARK4 = system: MARK4
MAST1 = system: MAST1
MEK1 = system: T1, MEK1
T1 construct: gene MAP2K1

MEK2 = system: T2, MEK2
T2 construct: gene MAP2K2

MEK3 = system: T3, MEK3
T3 construct: gene MAP2K3

MEK4 = system: T4, MEK4
T4 construct: gene MAP2K4

MEK5 = system: T5, MEK5
T5 construct: gene MAP2K5

MEK6 = system: T6, MEK6
T6 construct: gene MAP2K6

MELK = system: MELK
MERTK = system: MERTK
MET = system: MET
MINK = system: T7, MINK
T7 construct: gene MINK1

MKK7 = system: MKK7
MKNK1 = system: MKNK1
MKNK2 = system: MKNK2
MLCK = system: T8, MLCK
T8 construct: gene MYLK3
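Also: KINOMEscan kinase panel screen.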

Structure (SMILES) | %Inh (MAPKAPK5) [%] | %Inh (MARK1) [%] | %Inh (MARK2) [%] | %Inh (MARK3) [%] | %Inh (MARK4) [%] | %Inh (MAST1) [%] | %Inh (MEK1) [%] | %Inh (MEK2) [%] | %Inh (MEK3) [%] | %Inh (MEK4) [%] | %Inh (MEK5) [%] | %Inh (MEK6) [%] | %Inh (MELK) [%] | %Inh (MERTK) [%] | %Inh (MET) [%] | %Inh (MINK) [%] | %Inh (MKK7) [%] | %Inh (MKNK1) [%] | %Inh (MKNK2) [%] | %Inh (MLCK) [%]
CN(c1ccc(F)c(NC(=O)c2cccc(OC(C)(C)C#N)c2Cl)c1)c1ccc2nc(NC(=O)C3CC3)sc2n1 | 0 | 0 | 0 | 0 | 0 | 40 | 61 | 49 | 0 | 26 | 99.8 | 0 | 0 | 30 | 24 | 54 | 39 | 0 | 22 | 0
CCn1c(-c2nonc2N)nc2c(-c3ccccc3)ncc(OCCCN)c21.O=C(O)C(F)(F)F.O=C(O)C(F)(F)F [GSK260205] | 0 | 0 | 0 | 0 | 0 | 28 | 0 | 0 | 0 | 13 | 92.8 | 0 | 20 | 7 | 21 | 95.7 | 0 | 0 | 1 | 9
COc1ccc(C2=C(Nc3cccc(O)c3)C(=O)NC2=O)cc1 [SB-390766] | 0 | 46 | 0 | 0 | 19 | 0 | 0 | 0 | 0 | 0 | 17 | 0 | 99.4 | 28 | 0 | 0 | 73 | 93.5 | 17 | 2
Cc1ccc(NC(=O)c2ccc(Cl)c(Cl)c2)cc1-c1ccc(C(=O)Nc2ccncc2)cc1 [GSK1398460] | 0 | 7 | 0 | 0 | 16 | 0 | 0 | 0 | 0 | 0 | 27 | 5 | 0 | 36 | 0 | 6 | 0 | 11 | 0 | 0
Cn1cc(-c2ccc3c(c2)CCN3C(=O)Cc2cc(F)cc(F)c2F)c2c(N)ncnc21 [GSK2634140] | 0 | 0 | 0 | 0 | 0 | 0 | 0 | 0 | 0 | 37 | 98.9 | 0 | 12 | 38 | 68 | 21 | 0 | 5 | 1 | 11
N#CC1(c2cccc(C(=O)Nc3cccc(Oc4ccc5nc(NC(=O)C6CC6)sc5n4)c3)c2)CC1 | 0 | 0 | 0 | 0 | 0 | 0 | 18 | 19 | 11 | 0 | 99.1 | 18 | 1 | 80 | 2 | 54 | 0 | 40 | 0 | 36
CNc1nccc(-c2ccc3c(N)n[nH]c3c2)n1 [GSK2206003] | 0 | 0 | 25 | 0 | 0 | 0 | 0 | 5 | 34 | 22 | 49 | 9 | 61 | 21 | 0 | 59 | 0 | 41 | 97.9 | 76
Cc1ccc(C)c(NC(=O)Nc2ccc(C)c(-c3ccc(C(=O)Nc4ccncc4)cc3)c2)c1 [GSK1398473] | 0 | 0 | 0 | 0 | 3 | 0 | 0 | 0 | 0 | 26 | 3 | 0 | 81 | 22 | 0 | 6 | 0 | 0 | 4 | 0
Cn1cc(-c2ccc3c(c2)CCN3C(=O)Cc2cc(F)cc(C(F)(F)F)c2)c2c(N)ncnc21 [GSK2635225] | 0 | 0 | 9 | 0 | 2 | 0 | 0 | 0 | 0 | 29 | 33 | 0 | 0 | 63 | 21 | 7 | 4 | 0 | 2 | 0
COc1ccc(C)c(Nc2ccnc(Nc3ccc(-c4cnc[nH]4)cc3)n2)c1.Cl [GW784041] | 0 | 9 | 0 | 14 | 24 | 0 | 31 | 55 | 0 | 0 | 99.7 | 0 | 34 | 7 | 15 | 44 | 0 | 8 | 0 | 0
